GPR151 ag: activators of human GPR151, primary screen, cell-based, PathHunter beta-arrestin, luminescence | activation, % at 11.2 µM | PathHunter beta-arrestin GPR151 cells | AID 1508602, 2020 | G-protein coupled receptor 151 (Homo sapiens), Q8TDV0 | actives 1% (n = 650,000); in the data active = activation above about 4.9%
Target sequence (Q8TDV0 whole entry, looked up): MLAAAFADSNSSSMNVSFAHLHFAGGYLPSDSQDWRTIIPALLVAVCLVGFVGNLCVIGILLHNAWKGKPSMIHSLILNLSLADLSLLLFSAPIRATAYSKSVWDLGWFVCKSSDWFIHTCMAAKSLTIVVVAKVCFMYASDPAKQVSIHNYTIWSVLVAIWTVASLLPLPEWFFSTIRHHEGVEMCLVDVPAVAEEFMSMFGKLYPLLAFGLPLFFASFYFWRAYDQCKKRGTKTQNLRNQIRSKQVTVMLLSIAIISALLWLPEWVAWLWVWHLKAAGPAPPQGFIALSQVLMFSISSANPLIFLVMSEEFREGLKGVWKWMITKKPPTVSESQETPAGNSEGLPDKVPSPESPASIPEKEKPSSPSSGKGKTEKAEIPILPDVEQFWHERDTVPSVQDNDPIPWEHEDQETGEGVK
MITF inh: MITF inhibitors, primary screen, biochemical, AlphaScreen, human; actives 0.91% (n = 650,000); inhibition, % at 2.6 µM; AlphaScreen MITF homodimerization, bead proximity signal; in the data active = inhibition above about 50%
TEAD-YAP block: TEAD-YAP interaction inhibition, primary screen, TEAD-YAP interaction inhibitor project, luminescence, HEK-TIYL cells; inhibition, % at 9.12 µM; AID 1259422, 2018; actives 1.4% (n = 640,000); TEAD-Gal4/YAP UAS-luciferase luminescence; in the data active = inhibition above about 32%
FBW7 act: FBW7 E3 ligase activators, primary screen, biochemical, AlphaScreen, human. actives 0.13% (n = 650,000). F-box/WD repeat-containing protein 7 (Homo sapiens), Q969H0. AID 1259310, 2017. AlphaScreen FBW7–phospho-cyclin E peptide binding, activator screen. normalized activity (activation), % at 26.1 µM; in the data active = normalized activity above about 1.9%;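 also: purified mutant Fbw7 with reduced substrate affinity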
A number is an active result; n = inactive. The list is not random: actives were taken first. Their share in the collection is about 3.4%.

SMILES	GPR151 ag	MITF inh	TEAD-YAP block	FBW7 act
Cc1cc(/C=N/Nc2nc(N)ncc2[N+](=O)[O-])c(C)n1-c1ccccc1F	n	n	63.1	n
CN(C)c1cc(F)cc(-c2ccnc(Nc3ccc(-n4cnc(N5CCC(O)CC5)n4)cc3)n2)c1	n	n	65	n
COc1ccccc1C1NC(=O)NC(C)=C1C(=O)OC(C)C(C)(C)C (stereo not drawn)	n	n	n	n
Cc1cc2nc3c(=O)[nH]c(=O)[nH]c3nc2c([N+](=O)[O-])c1N	n	68	n	n
CNC(=O)c1cc(F)c(F)cc1Nc1cc(Nc2ccc(N3CCOCC3)cc2OC)ncc1C(F)(F)F	n	n	n	n
COC(=O)c1cc(S(=O)(=O)N(C)c2cccc(C)c2)cn1C	n	n	n	n
Cc1cc(Nc2ccc3c(c2)OCO3)nc(Cl)n1	n	n	n	n
O=[N+]([O-])/C(=C/c1ccc2c(c1)OCCO2)c1ccccc1	n	n	65.2	n
O=C(NCc1nc(-c2ccncc2)n[nH]1)C1(c2ccc(Cl)cc2Cl)CC1	n	n	n	n
O=C(CN1CCN(Cc2ccc(Cl)cc2)C1=O)NCCC1=CCCCC1	n	n	n	n
COC(=O)c1c(C)oc2ccc(N(C(=O)c3ccc([N+](=O)[O-])cc3)S(=O)(=O)c3ccc(C)cc3)cc12	n	n	58	n
Cc1ccc(-c2cn3c(n2)sc2cc(C)ccc23)cc1	n	n	78	n
Oc1c(Cl)cc(CN2CCN(c3cccc(C(F)(F)F)c3)CC2)c2cccnc12	n	n	70	n
O=C1COc2ccc(C(=O)COC(=O)c3ccccc3Br)cc2N1	n	n	n	n
c1ccc(-n2cnc3c(NCCN4CCOCC4)nc(Nc4ccc(N5CCOCC5)cc4)nc32)cc1	n	n	58.9	n
CN(C)c1ccc(CN2CCN(c3ncccn3)CC2)cc1	n	n	n	n
COc1ccccc1CN(CCCN(C)C)CCCN(C)C	n	n	n	n
CCCNc1ccnc2c(-c3cccc(/C=C/C(=O)O)c3)cnn12	n	n	64	n
O=C(c1ccccc1F)N1CCC(O)(c2cccnc2)CC1	n	n	n	n
COc1cc(/C=C/C(=O)OC/C(O)=C(\C#N)c2nc3ccccc3[nH]2)ccc1O	n	n	n	n
O=S(=O)(NCc1ccc(F)cc1)c1cccc2nsnc12	n	n	n	n
N#Cc1c(NC(=O)c2cccc3ccccc23)sc2c1CCC2	n	n	58	n
CC(C)C(=O)NC(c1ccc(N(C)C)cc1)c1ccc2cccnc2c1O (stereo not drawn)	n	n	84	n
Cc1ccc2c(CSc3nc(N)cc(N)n3)cc(=O)oc2c1	n	n	n	n
CC(C)(C)c1ccc(NC(=O)N2CCc3ccccc32)cc1	n	n	87	n
SMILES	GPR151 ag	MITF inh	TEAD-YAP block	FBW7 act
Nc1nnc(CC(=O)N/N=C\c2ccc(O)c(O)c2)s1	n	52	n	n
N#C/C(=C\c1ccc(Cl)c([N+](=O)[O-])c1)c1nn(CCO)c(N)c1C#N	n	n	n	n
c1cc(-n2cnc3c(Nc4ccc5c(c4)OCO5)nc(Nc4ccc(N5CCOCC5)cc4)nc32)cs1	n	n	41.8	n
COc1cccc(C2=CC(c3ccc(OC(F)F)cc3)n3ncnc3N2)c1 (stereo not drawn)	n	n	n	n
CCN(CC)CCCn1c(-c2ccc(Br)cc2)cn2c3ccccc3nc12	n	n	n	2.2
O=C(Nc1ccncc1)c1ccc(C(=O)c2ccccc2)cc1	n	n	55	n
COc1ccc(C2CC(=O)C=C(Nc3cc(Cl)ccc3O)C2)cc1 (stereo not drawn)	n	n	n	2.1
O=C(COc1ccccc1)NCC(=O)Nc1ccc(Oc2ccccc2)cc1	n	n	n	n
O=C(COc1ccc(/C=C2/NC(=O)N(c3ccccc3)C2=O)cc1)Nc1ccc(F)cc1	n	n	n	n
Cc1nnsc1C(=O)NCC1CCC(c2nc3ccccc3n2C)CC1 (stereo not drawn)	n	n	n	n
Cc1ccc(-c2nc3ccccc3s2)cc1[N+](=O)[O-]	n	n	n	n
COc1ccccc1-c1cnn2c(N3CCCCC3CCO)ccnc12 (stereo not drawn)	n	n	n	n
CC1C=CCC2C(=O)N(c3cccc(C(=O)OCC(=O)c4ccc(Br)cc4)c3)C(=O)C12 (stereo not drawn)	n	n	n	n
COc1ccc(C(=O)N/N=C/c2cc(OC)ccc2O)cc1	n	n	n	n
O=C(NCC(c1cccs1)N1CCOCC1)c1ccc(Cl)s1 (stereo not drawn)	n	n	57.3	n
CCc1ccc(S(=O)(=O)Nc2cccc(N3CCCS3(=O)=O)c2)cc1	n	n	33	n
O=C(OCC(=O)N1CCN(Cc2ccccc2)CC1)c1cc(O)c(O)c(O)c1	n	84.0	n	n
OC[C@@H]1CCCN1c1ccnc2c(-c3ccc(F)cc3)cnn12	n	n	74	n
Cc1cccc(NC(c2ccc(C(F)(F)F)cc2)c2ccc3cccnc3c2O)n1 (stereo not drawn)	n	n	77	n
CCCCN(C(=O)CCl)C1CCS(=O)(=O)C1 (stereo not drawn)	n	n	72.7	n
O=C(c1ccncc1)N1CCN(CCc2ccccc2)CC1	n	n	n	n
N#C/C(=C1/Nc2ccccc2S1)c1ccnc(OCc2ccc(CN3CCOCC3)cc2)n1	n	n	86	n
COC(=O)C(C)NC(=O)C(NC(=O)C(Cc1ccccc1)NC(C)=O)C(C)C (stereo not drawn)	n	n	n	n
COc1ccc(OC)c(NC(=O)C2CCCC2)c1	n	n	n	25
O=C1N[C@@H](Cc2cnc[nH]2)C(=O)N2CCN(C(=O)NCc3ccccc3)C[C@H]12	n	n	n	n
SMILES	GPR151 ag	MITF inh	TEAD-YAP block	FBW7 act
CC(C)(C)C(=O)Nc1ccc(C(=O)Nc2cccc(O)c2)cc1	n	n	63.8	n
Nc1cc(C(=O)N2CCN(c3ccccc3)CC2)ccc1N1CC2CC(C1)c1cccc(=O)n1C2 (stereo not drawn)	n	n	n	n
Cc1ccccc1/C=C1\SC(=S)N(CCCC(=O)O)C1=O	n	n	45.3	n
CCN(Cc1ccccc1)S(=O)(=O)c1cc(C(=O)Nc2cccc(Cl)c2)ccc1F	n	n	58	n
CCCc1ccc(-c2ccc(C(=O)Nc3nc4ccccc4s3)cc2)nc1	n	n	n	n
COC(=O)c1sccc1NC(=O)c1ccccc1C	n	n	n	n
O=[N+]([O-])c1ccccc1-c1cnn(-c2ccccc2)c1	n	n	n	n
CN1CCN(C2CC(=O)N(c3ccc(C(=O)O)cc3)C2=O)CC1 (stereo not drawn)	n	n	n	n
Cc1nc(CSc2nc(-c3ccccc3)cc(-c3ccccc3)c2C#N)no1	n	n	n	n
O=C1C(N2CCCCC2)=C(N2CCCCC2)C(=O)c2ccccc21	n	n	n	n
O=C(Nc1ccccc1C(=O)N/N=C/c1ccncc1)c1ccc([N+](=O)[O-])cc1	n	n	41	n

Screening data from PubChem BioAssay.
